We go through 31 compounds from PubChem BioAssay AID620 (Sanford-Burnham Center for Chemical Genomics, 2007).

The structures appear in SMILES notation. The campaign covered roughly 87,000 compounds. About 360 (0.41%) were called active. Cut-off read from the data, not from the text of the source: active = cytotoxicity above about 50%; inactive = the rest. For the sample, actives were picked, then their nearest neighbours and some compounds at random.

This test in a line: cytotoxicity in HT1080 fibrosarcoma cells, cell-based, fluorescence readout (AID 620).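 Note: cells exposed to compound overnight then 4 h with Alamar Blue; 0% = vehicle DMSO and 100% = killing control.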 The settings on record: HT1080 viability, at 10 µM, stronger effect = higher value.
In the case of `CN(C(=O)c1cc2n(n1)C(C(F)(F)F)CC(c1ccco1)N2)c1ccc(OC(F)(F)F)cc1` (stereo unspecified), the cytotoxicity is -1.6% (inactive).

On to `Cn1c(=NC(=O)CCl)sc2ccccc21`, for which the cytotoxicity is 98.2% (active).

Take `O=C(CCn1c(=O)sc2ccccc21)NCCN1CCOCC1`: the cytotoxicity is 4.4% (inactive). In the case of `Cc1ccc(-c2nc(CS(=O)CC(=O)NC3CCC(C)CC3)c(C)o2)cc1` (stereo unspecified) it was -9.8% (inactive); in that of `Cc1ccccc1NS(=O)(=O)c1cc(S(C)(=O)=O)ccc1Cl`, -10.1% (inactive). In the case of `COc1ccccc1N(C(=O)c1snc(C(N)=O)c1N)C(C(=O)NC1CCCC1)c1ccco1` (stereo unspecified) it was -5.3% (inactive); in that of `CCOC(=O)c1c(C)sc2c1N(C(=O)CCl)c1cc(Cl)ccc1S2`, 87.2% (active); in that of `COc1ccc(-c2cnc3nc[nH]c(=O)c3n2)cc1`, -12.3% (inactive).

Turning to `Cn1c(=O)c2c(nc(CN3CCN(c4ccccc4)CC3)n2CCN2CCOCC2)n(C)c1=O`, the cytotoxicity is 8.9% (inactive). Next, `CCCCOc1ccc(S(=O)(=O)Nc2cc(OC)ccc2OC)cc1`: 4.8% (inactive); `C=CS(=O)(=O)c1ccc(Oc2ccc(S(=O)(=O)C=C)cc2)cc1`: 76.4% (active); `O=c1nc(N2CCOCC2)ccn1Cc1ccc(Br)cc1`: -6.8% (inactive). Next, `CCN(CC)CCNC(=O)c1c(O)c2c([nH]c1=O)CCCC2`: 0.6% (inactive); `CCC(C(=O)NC1CCCC1)N(Cc1cccs1)C(=O)Cn1nnc(-c2ccc(OC)c(OC)c2)n1` (stereo unspecified): -0.6% (inactive). As to `CC1=C(C)/C(=N\OS(=O)(=O)c2ccccc2)C=CC1=O`, the cytotoxicity is 70.2% (active). Turning to `Cc1ccc(C(C(=O)NCc2ccccc2)N(C(=O)c2csnn2)c2cccc3ccccc23)o1` (stereo unspecified), the cytotoxicity is -5.1% (inactive).

Regarding `COc1ccc(-c2nnc(Nc3nc4c(OC)cccc4s3)o2)c(OC)c1`, the cytotoxicity is 8.4% (inactive). In the case of `COc1ccc(CCn2nnnc2C(C(C)C)N2CCC(C(N)=O)CC2)cc1OC` (stereo unspecified) it was 6% (inactive); in that of `OC(CNCCc1ccccc1)c1ccccc1` (stereo unspecified), -2.3% (inactive); in that of `CCN(CC)c1ccc(C(=S)N2CCN(c3ccccc3)CC2)cc1`, -2.9% (inactive). In the case of `CCN(CC)c1ccc(NC(=O)c2cc(OC)cc(OC)c2)c(C)c1` it was 59.7% (active). In the case of `CCc1ccccc1NS(=O)(=O)c1ccc2[nH]cc(C(=O)NCC3CCCO3)c(=O)c2c1` (stereo unspecified) it was 3.1% (inactive); in that of `Cc1noc(C)c1C(=O)N1CCN(CCc2ccccc2)CC1`, -0.7% (inactive). In the case of `COc1ccc(S(=O)(=O)Cc2ccc(C(=O)NCc3ccc(F)cc3)o2)cc1`, the cytotoxicity is -10.5% (inactive). With `Cc1cc(NC(=O)COC(=O)c2cccc(S(=O)(=O)N3CCOCC3)c2)no1`, the cytotoxicity was 8.4% (inactive). Next, `CCCn1c(NCc2ccc(C)o2)nc2ccccc21`: 0.5% (inactive); `CCOC(=O)C1=C(C)NC(SCC(=O)O)=C(C#N)C1c1ccco1` (stereo unspecified): -8% (inactive); `CCOC(=O)C1Cc2ccccc2CN1` (stereo unspecified): -7.6% (inactive).

Regarding `COc1cc(C)c(C(C)C)cc1S(=O)(=O)n1cnc(C)c1`, the cytotoxicity was 61.2% (active). As to `c1ccc(-c2nc3ccccc3nc2N2CCOCC2)cc1`, the cytotoxicity is 19.1% (inactive). In the case of `Cc1ccc(SC(C)C(=O)Nc2ccncc2)cc1` (stereo unspecified) it was -1.4% (inactive).
